# In all, about 4,100 sequences were measured (“RBNS R-value (6-mer enrichment in protein-bound RNA vs input library)”: median about 0.99, highest 2% from about 1.4 on). The entries come from a sample that favours the highest values as a whole.
# Tested on: PfIESI-1 RRM domain (Plasmodium falciparum ortholog aa 875-1232, GST fusion)
# Assay: RBNS R-value (6-mer enrichment in protein-bound RNA vs input library) (ratio); higher = stronger binding preference; the methods of the paper give 50 / 100 / 500 nM protein instead
# Procedure: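 RNA Bind-n-Seq: recombinant GST-tagged IESI-1 RRM domain was incubated at room temperature with a random 40-nt in vitro transcribed RNA library at 250, 500 or 1000 nM protein. Bound RNA was pulled down on glutathione beads and sequenced. R-value is the enrichment of each 6-mer in the bound RNA relative to the input library. Each 6-mer sits inside the random 40-mer context, not as an isolated oligo. Values are replicate 1 only.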
sequence,measurement,setting,value
CGAGAC,RBNS R-value,protein concentration: 250 nM,1.23
same,RBNS R-value,protein concentration: 500 nM,1.2
same,RBNS R-value,protein concentration: 1000 nM,1.18
UACACG,RBNS R-value,protein concentration: 250 nM,0.894
same,RBNS R-value,protein concentration: 500 nM,0.857
same,RBNS R-value,protein concentration: 1000 nM,0.867
AUGAUC,RBNS R-value,protein concentration: 250 nM,1.38
same,RBNS R-value,protein concentration: 500 nM,1.42
same,RBNS R-value,protein concentration: 1000 nM,1.24
CUACAU,RBNS R-value,protein concentration: 250 nM,0.824
same,RBNS R-value,protein concentration: 500 nM,0.777
same,RBNS R-value,protein concentration: 1000 nM,0.777
UAUGUC,RBNS R-value,protein concentration: 250 nM,0.791
same,RBNS R-value,protein concentration: 500 nM,0.772
same,RBNS R-value,protein concentration: 1000 nM,0.81
AAUGUA,RBNS R-value,protein concentration: 250 nM,0.778
same,RBNS R-value,protein concentration: 500 nM,0.871
same,RBNS R-value,protein concentration: 1000 nM,0.819
UACCGC,RBNS R-value,protein concentration: 250 nM,0.938
same,RBNS R-value,protein concentration: 500 nM,0.867
same,RBNS R-value,protein concentration: 1000 nM,0.916
AUUAGU,RBNS R-value,protein concentration: 250 nM,0.821
same,RBNS R-value,protein concentration: 500 nM,0.901
same,RBNS R-value,protein concentration: 1000 nM,0.849
AGAAAU,RBNS R-value,protein concentration: 250 nM,1.09
same,RBNS R-value,protein concentration: 500 nM,1.29
same,RBNS R-value,protein concentration: 1000 nM,1.16
CACCCA,RBNS R-value,protein concentration: 250 nM,1.42
same,RBNS R-value,protein concentration: 500 nM,1.26
same,RBNS R-value,protein concentration: 1000 nM,1.31
UAAAUA,RBNS R-value,protein concentration: 250 nM,0.769
same,RBNS R-value,protein concentration: 500 nM,0.893
same,RBNS R-value,protein concentration: 1000 nM,0.797
ACGAGU,RBNS R-value,protein concentration: 250 nM,1.04
same,RBNS R-value,protein concentration: 500 nM,1.06
same,RBNS R-value,protein concentration: 1000 nM,1.02
AAUGAU,RBNS R-value,protein concentration: 250 nM,2.28
same,RBNS R-value,protein concentration: 500 nM,2.5
same,RBNS R-value,protein concentration: 1000 nM,1.88
GCACGA,RBNS R-value,protein concentration: 250 nM,1.08
same,RBNS R-value,protein concentration: 500 nM,1.09
same,RBNS R-value,protein concentration: 1000 nM,1.1
ACCCGA,RBNS R-value,protein concentration: 250 nM,1.63
same,RBNS R-value,protein concentration: 500 nM,1.36
same,RBNS R-value,protein concentration: 1000 nM,1.4
CUUAGC,RBNS R-value,protein concentration: 250 nM,0.907
same,RBNS R-value,protein concentration: 500 nM,0.84
same,RBNS R-value,protein concentration: 1000 nM,0.885
AGGGAG,RBNS R-value,protein concentration: 250 nM,1.09
same,RBNS R-value,protein concentration: 500 nM,1.11
same,RBNS R-value,protein concentration: 1000 nM,1.06
GAGUGC,RBNS R-value,protein concentration: 250 nM,1.09
same,RBNS R-value,protein concentration: 500 nM,1.01
same,RBNS R-value,protein concentration: 1000 nM,1.04
GAGAGA,RBNS R-value,protein concentration: 250 nM,1.26
same,RBNS R-value,protein concentration: 500 nM,1.29
same,RBNS R-value,protein concentration: 1000 nM,1.28
GAAAAC,RBNS R-value,protein concentration: 250 nM,1.2
same,RBNS R-value,protein concentration: 500 nM,1.32
same,RBNS R-value,protein concentration: 1000 nM,1.24
GAUAAC,RBNS R-value,protein concentration: 250 nM,1.16
same,RBNS R-value,protein concentration: 500 nM,1.26
same,RBNS R-value,protein concentration: 1000 nM,1.15
CUCAAC,RBNS R-value,protein concentration: 250 nM,0.907
same,RBNS R-value,protein concentration: 500 nM,0.891
same,RBNS R-value,protein concentration: 1000 nM,0.925
CCUCGA,RBNS R-value,protein concentration: 250 nM,1.12
same,RBNS R-value,protein concentration: 500 nM,1.08
same,RBNS R-value,protein concentration: 1000 nM,1.11
AAUGAC,RBNS R-value,protein concentration: 250 nM,1.08
same,RBNS R-value,protein concentration: 500 nM,1.1
same,RBNS R-value,protein concentration: 1000 nM,1.09
AGCGGC,RBNS R-value,protein concentration: 250 nM,1.05
same,RBNS R-value,protein concentration: 500 nM,1.03
same,RBNS R-value,protein concentration: 1000 nM,1.01
CUCCAC,RBNS R-value,protein concentration: 250 nM,1.02
same,RBNS R-value,protein concentration: 500 nM,0.964
same,RBNS R-value,protein concentration: 1000 nM,0.993
CCCGGU,RBNS R-value,protein concentration: 250 nM,1.22
same,RBNS R-value,protein concentration: 500 nM,1.12
same,RBNS R-value,protein concentration: 1000 nM,1.21
CCUGAA,RBNS R-value,protein concentration: 250 nM,1.17
same,RBNS R-value,protein concentration: 500 nM,1.17
same,RBNS R-value,protein concentration: 1000 nM,1.18
UGUAAU,RBNS R-value,protein concentration: 250 nM,0.85
same,RBNS R-value,protein concentration: 500 nM,0.907
same,RBNS R-value,protein concentration: 1000 nM,0.853
CAUUAC,RBNS R-value,protein concentration: 250 nM,0.794
same,RBNS R-value,protein concentration: 500 nM,0.766
same,RBNS R-value,protein concentration: 1000 nM,0.761
AAUUCC,RBNS R-value,protein concentration: 250 nM,1.16
same,RBNS R-value,protein concentration: 500 nM,1.15
same,RBNS R-value,protein concentration: 1000 nM,1.16
UAUAGC,RBNS R-value,protein concentration: 250 nM,0.876
same,RBNS R-value,protein concentration: 500 nM,0.87
same,RBNS R-value,protein concentration: 1000 nM,0.833
GAUGCG,RBNS R-value,protein concentration: 250 nM,1.41
same,RBNS R-value,protein concentration: 500 nM,1.42
same,RBNS R-value,protein concentration: 1000 nM,1.31
AUGCGG,RBNS R-value,protein concentration: 250 nM,1.02
same,RBNS R-value,protein concentration: 500 nM,1.01
same,RBNS R-value,protein concentration: 1000 nM,1.01
AAUUAG,RBNS R-value,protein concentration: 250 nM,0.847
same,RBNS R-value,protein concentration: 500 nM,0.908
same,RBNS R-value,protein concentration: 1000 nM,0.88
CUUGAU,RBNS R-value,protein concentration: 250 nM,2.01
same,RBNS R-value,protein concentration: 500 nM,2.15
same,RBNS R-value,protein concentration: 1000 nM,1.74
AUUCCA,RBNS R-value,protein concentration: 250 nM,1.24
same,RBNS R-value,protein concentration: 500 nM,1.23
same,RBNS R-value,protein concentration: 1000 nM,1.22
AGAGAG,RBNS R-value,protein concentration: 250 nM,1.19
same,RBNS R-value,protein concentration: 500 nM,1.25
same,RBNS R-value,protein concentration: 1000 nM,1.24
AGAUAG,RBNS R-value,protein concentration: 250 nM,0.998
same,RBNS R-value,protein concentration: 500 nM,1.07
same,RBNS R-value,protein concentration: 1000 nM,1.04
CUUUGG,RBNS R-value,protein concentration: 250 nM,0.959
same,RBNS R-value,protein concentration: 500 nM,0.914
same,RBNS R-value,protein concentration: 1000 nM,0.962
GAUAGC,RBNS R-value,protein concentration: 250 nM,1.44
same,RBNS R-value,protein concentration: 500 nM,1.48
same,RBNS R-value,protein concentration: 1000 nM,1.3
UGAUAG,RBNS R-value,protein concentration: 250 nM,1.87
same,RBNS R-value,protein concentration: 500 nM,2.08
same,RBNS R-value,protein concentration: 1000 nM,1.65
ACCUGG,RBNS R-value,protein concentration: 250 nM,1.19
same,RBNS R-value,protein concentration: 500 nM,1.11
same,RBNS R-value,protein concentration: 1000 nM,1.17
AUUGAC,RBNS R-value,protein concentration: 250 nM,1.12
same,RBNS R-value,protein concentration: 500 nM,1.14
same,RBNS R-value,protein concentration: 1000 nM,1.08
UCCUGU,RBNS R-value,protein concentration: 250 nM,0.873
same,RBNS R-value,protein concentration: 500 nM,0.838
same,RBNS R-value,protein concentration: 1000 nM,0.868
AGGAUA,RBNS R-value,protein concentration: 250 nM,0.981
same,RBNS R-value,protein concentration: 500 nM,1.03
same,RBNS R-value,protein concentration: 1000 nM,1.01
